We go through 54 sequences from paper PMC10726135, “HNF4α isoforms regulate the circadian balance between carbohydrate and lipid metabolism in the liver”.

Whole data set: some 18,000 sequences, median “log2 normalized intensity” near 0.39, cut for the highest 2% near 6.6. What follows is part of a selection rich in the highest values, with near analogues and random picks from the rest.

The assay has as its target T1, HNF4alpha2 (COS-7 nuclear extract) (Homo sapiens, UniProt P41235 1-474).
T1 sequence: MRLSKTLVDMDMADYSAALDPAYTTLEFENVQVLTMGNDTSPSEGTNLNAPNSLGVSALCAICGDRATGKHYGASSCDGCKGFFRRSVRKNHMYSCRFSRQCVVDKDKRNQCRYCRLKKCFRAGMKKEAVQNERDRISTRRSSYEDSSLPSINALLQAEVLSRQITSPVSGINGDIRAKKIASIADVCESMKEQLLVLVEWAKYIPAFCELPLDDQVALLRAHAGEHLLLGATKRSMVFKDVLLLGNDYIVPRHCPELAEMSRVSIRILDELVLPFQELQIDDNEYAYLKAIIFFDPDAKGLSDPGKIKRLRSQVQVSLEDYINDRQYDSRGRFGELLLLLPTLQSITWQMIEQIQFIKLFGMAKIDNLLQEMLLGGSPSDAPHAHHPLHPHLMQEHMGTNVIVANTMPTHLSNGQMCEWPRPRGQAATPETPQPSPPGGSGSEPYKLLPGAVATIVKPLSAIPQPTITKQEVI
The assay is described as follows: protein-binding microarray; COS-7 nuclear extract on double-stranded Agilent 4x180k PBM; binding buffer, salt, pH and temperature not given in the material; high values mean tight binding. As to conditions: chain copies: 2; label: 3' end of strand 1 on the slide; dsDNA, one strand shown. The method, boiled down: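 A human HNF4α isoform was expressed in COS-7 cells by transient CaPO4 transfection, and nuclear extracts were prepared. These were applied to a custom Agilent SurePrint G3 4x180k array carrying ~44,000 test sequences in quadruplicate as double-stranded ~60-nt oligonucleotides, and an Agilent G2565CA scanner imaged bound HNF4α at 2-µm resolution. The background-corrected, normalized gProcessedSignal from Agilent software was used as the binding signal.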
Turning to “ATTGACAAAGACCAGTGCTCTTTCTTCTCTGCCTAGGGAGATTAGAGTATCGGTCGA”, the binding signal was -0.734 log2 normalized intensity. The same measure for “ATCCTGCAGTTCCTGATCTTTGACCTGGAGGCCTAGGGAGATTAGAGTATCGGTCGA”: 5.61 log2 normalized intensity; for “AGAGCAAGGGTCAAGGGTCATTTGTTTTTAGCCTAGGGAGATTAGAGTATCGGTCGA”: 5.91 log2 normalized intensity; for “GTGAACTTTGCCCTCTCTTTCTGGAACCTAGCCTAGGGAGATTAGAGTATCGGTCGA”: 5.08 log2 normalized intensity. Regarding “AACCTTCATCTCTCTTTGTTGACATCTGCTGCCTAGGGAGATTAGAGTATCGGTCGA”, the binding signal is 0.528 log2 normalized intensity. For “AAGAGATAAAAGAGAAGATAATGGATTGGGGCCTAGGGAGATTAGAGTATCGGTCGA”, the binding signal was -0.492 log2 normalized intensity. The same measure for “GATATTTAACCTTTGATCTGTAAGCTCTCTGCCTAGGGAGATTAGAGTATCGGTCGA”: 4.61 log2 normalized intensity. The same measure for “CTAGGAGAGTCCGGGGCAAACAAGGGCAACGCCTAGGGAGATTAGAGTATCGGTCGA”: -0.823 log2 normalized intensity; for “TTAGCTATTTGACCTTCGGCCTCAATTATAGCCTAGGGAGATTAGAGTATCGGTCGA”: 6.43 log2 normalized intensity. Take “TGTGGGCCTCACACCCTCTAGGGTAGATAAGCCTAGGGAGATTAGAGTATCGGTCGA”: the binding signal came to -0.451 log2 normalized intensity. The same measure for “TGAGACTTTGGACTTTTGAACTAAGGCTGGGCCTAGGGAGATTAGAGTATCGGTCGA”: 4.72 log2 normalized intensity. As for “CAAACAGCTTAGGGTTCAAACTCCAGCTCTGCCTAGGGAGATTAGAGTATCGGTCGA”, the binding signal was 3.29 log2 normalized intensity.

On to “TTGGCTAAAGTCCAAATTCCTTGGAATACAGCCTAGGGAGATTAGAGTATCGGTCGA”, for which the binding signal was determined as 3.12 log2 normalized intensity.

For “CACAGCTGGACTTTGGCTGCAAAATTTGAAGCCTAGGGAGATTAGAGTATCGGTCGA”, the binding signal is 3.04 log2 normalized intensity. On to “GGATAATGATAAAGAGATTGGACTTTGGCCGCCTAGGGAGATTAGAGTATCGGTCGA”, for which the binding signal is 8.99 log2 normalized intensity.

“GAGGCAGCAAGGTCAAAGTGCGTCCTGTGGGCCTAGGGAGATTAGAGTATCGGTCGA”: the binding signal was 3.92 log2 normalized intensity.

Consider “GCTAGGTGGCGGGCTGGCTCAGGACAGGTGGCCTAGGGAGATTAGAGTATCGGTCGA”, for which the binding signal was determined as 0.0816 log2 normalized intensity. With “AATTACCATTCTTGAGGACAGGCCAAATCCGCCTAGGGAGATTAGAGTATCGGTCGA”, the binding signal was determined as 0.0816 log2 normalized intensity. The same measure for “AGAAGCCACTGCGACCTTTGCCCTCCCTAAGCCTAGGGAGATTAGAGTATCGGTCGA”: 7.38 log2 normalized intensity.

As for “GATGTTGGGAGGAGTGGACTTTGATCTCAGGCCTAGGGAGATTAGAGTATCGGTCGA”, the binding signal came out at 8.9 log2 normalized intensity.

Take “CCATGACCTTTGTACTAATGATTTGTAAATGCCTAGGGAGATTAGAGTATCGGTCGA”: the binding signal worked out at 5.25 log2 normalized intensity. The same measure for “AATTCATCTCTAAGCTACTGAAAATGACCTGCCTAGGGAGATTAGAGTATCGGTCGA”: 3.39 log2 normalized intensity. With “TCTTAGGAAAGAACAGGTCAAAGGTCAGTTGCCTAGGGAGATTAGAGTATCGGTCGA”, the binding signal worked out at 9.13 log2 normalized intensity.

Regarding “CCTGACCCCCAGTGGAATGTGCCCTTTGACGCCTAGGGAGATTAGAGTATCGGTCGA”, the binding signal amounted to 4.95 log2 normalized intensity. “GAATGCAACCACACCAACATGGACTTTGTCGCCTAGGGAGATTAGAGTATCGGTCGA”: the binding signal stood at 6.09 log2 normalized intensity. Turning to “ACCACCTTCCCCCATCCCCAACAAAGCTCTGCCTAGGGAGATTAGAGTATCGGTCGA”, the binding signal is 4.7 log2 normalized intensity. The same measure for “GTGTGCAATTAGAGCAAAGGTTACTGCAGAGCCTAGGGAGATTAGAGTATCGGTCGA”: 2.62 log2 normalized intensity; for “TTGACCTTCTCTGTTAACCCTTTGCAGCCCGCCTAGGGAGATTAGAGTATCGGTCGA”: 2.61 log2 normalized intensity; for “AATCATGGGCCCACAGATGATCAAAGGTCAGCCTAGGGAGATTAGAGTATCGGTCGA”: 7.06 log2 normalized intensity. Consider “CCTGACCTGCCCTTTGTCCCTCCTGCTAGTGCCTAGGGAGATTAGAGTATCGGTCGA”, for which the binding signal worked out at 3.3 log2 normalized intensity.

Consider “CAGTGGGGGGGGGGGGGGGGGTGTGTCTGTGCCTAGGGAGATTAGAGTATCGGTCGA”, for which the binding signal is 1.34 log2 normalized intensity.

Turning to “TTTGCCAAAGCATAGCAAGAGTGACCTTTGGCCTAGGGAGATTAGAGTATCGGTCGA”, the binding signal was determined as 6.6 log2 normalized intensity. As for “GGCTTCTGGACTATGCCTTGAACTTTAAGGGCCTAGGGAGATTAGAGTATCGGTCGA”, the binding signal was 2.21 log2 normalized intensity. For “AGGCTGAAGGGAAGCTCTGGGAGTGCCCTTGCCTAGGGAGATTAGAGTATCGGTCGA”, the binding signal turned out to be 1.93 log2 normalized intensity.

Take “GCTTATGCATGGGAGATCTTCAGTAAGAGGGCCTAGGGAGATTAGAGTATCGGTCGA”: the binding signal is -0.283 log2 normalized intensity. The same measure for “TCATCGCACCGGCAGGGGAGAACTTCCTCCGCCTAGGGAGATTAGAGTATCGGTCGA”: -0.988 log2 normalized intensity. Turning to “AGGCCAGCTCATAGGGATCAGATAAGAAGTGCCTAGGGAGATTAGAGTATCGGTCGA”, the binding signal amounted to -0.997 log2 normalized intensity. The same measure for “GTTAGATTAGTGTGCAGCTTTGTGTAAAACGCCTAGGGAGATTAGAGTATCGGTCGA”: 0.946 log2 normalized intensity; for “TTCTTCCTGTTTGACCTTCGAACCCTTGCCGCCTAGGGAGATTAGAGTATCGGTCGA”: 9.01 log2 normalized intensity. The same measure for “GTGACCTTTGCTCCAGTTCCCAATAAGTTGGCCTAGGGAGATTAGAGTATCGGTCGA”: 4.19 log2 normalized intensity; for “TAACTATGGTCACGCGGCCAAAATGTTCAGGCCTAGGGAGATTAGAGTATCGGTCGA”: 0.22 log2 normalized intensity.

Consider “CTCCTGGACTTTGGTCTCATGGGCCTAAACGCCTAGGGAGATTAGAGTATCGGTCGA”, for which the binding signal was 4.65 log2 normalized intensity.

As for “GAGTCTTAGGGAGGGGCCAGGACAAAGGTCGCCTAGGGAGATTAGAGTATCGGTCGA”, the binding signal worked out at 5.72 log2 normalized intensity. Turning to “CAAACGAGACTTTGGACTTTGGACTTGGGAGCCTAGGGAGATTAGAGTATCGGTCGA”, the binding signal was found to be 10.5 log2 normalized intensity. The same measure for “AACTTTGCAGCAGATAATTACCTGGACTCTGCCTAGGGAGATTAGAGTATCGGTCGA”: 3.6 log2 normalized intensity. The same measure for “CTCATTCTTGGAATGCATTGCAAGTCGTATGCCTAGGGAGATTAGAGTATCGGTCGA”: 1.17 log2 normalized intensity; for “CCATACCTCTTGCGTGTTATCTATGGAACAGCCTAGGGAGATTAGAGTATCGGTCGA”: 1.5 log2 normalized intensity; for “CCCTTTGGCCTTTCTAATTATTTACAGGGAGCCTAGGGAGATTAGAGTATCGGTCGA”: 0.82 log2 normalized intensity. In the case of “GGTATGTTAGATTAGTGTGCAGCTTTGTGTGCCTAGGGAGATTAGAGTATCGGTCGA”, the binding signal turned out to be 2.1 log2 normalized intensity. The same measure for “AAGAGCTGAGGAAGTGCTGACCTTTGGTCTGCCTAGGGAGATTAGAGTATCGGTCGA”: 7.29 log2 normalized intensity. The same measure for “TGCTTCCAAGTTATGCAGACCTTTGCCCTTGCCTAGGGAGATTAGAGTATCGGTCGA”: 7.17 log2 normalized intensity; for “CTTTCATACGTTTAACAGTTCCTCCTGGAAGCCTAGGGAGATTAGAGTATCGGTCGA”: 1.18 log2 normalized intensity; for “TGCCTCCTTCAAGGATTAGCAGATAAATCTGCCTAGGGAGATTAGAGTATCGGTCGA”: -0.904 log2 normalized intensity. The same measure for “AAAGCCTAGGCTCCAGGGCACTGCCCTTTGGCCTAGGGAGATTAGAGTATCGGTCGA”: 3 log2 normalized intensity.
